This is a sample that favours compounds with a hit; in the whole collection about 4.3% have one here.
GRIN3A LBD mod: modulates the human NR3A ligand-binding domain. NR3A LBD differential scanning fluorimetry, Tm shift; 0% = protein alone, 100% = glycine-bound protein. Tm shift relative to glycine control, % at 25 µM. 340,000 compounds, 2.5% hits. AID 1259313;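 active = melting temperature shift of at least 10% of the positive control shift, at one fixed dose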
NadD block: blocks S. aureus nicotinate mononucleotide adenylyltransferase | purified NadD enzyme, colorimetric absorbance read-out | inhibition, % at 20 µM | 360,000 compounds, 0.78% hits; in the data active = inhibition above about 26%
FAS-TE inh: inhibitors of human fatty acid synthase thioesterase domain; inhibition, % at 15 µM; recombinant FAS-TE, OMFH fluorogenic substrate, fluorescence endpoint; P49327; AID 602261; 360,000 compounds, 0.67% hits;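 active = compounds whose normalised, plate-corrected inhibition of enzyme fluorescence in the single-dose primary screen is 50% or more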;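 also: 0% = DMSO with enzyme and 100% = substrate without enzyme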
rCAG RNA binder: r(CAG) repeat RNA binding; TO-PRO-1 dye displacement fluorescence; 370,000 compounds, 1.3% hits; AID 651821; inhibition, % at 3 µM;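 active = inhibition above the plate cutoff, the mean of all test compounds on that plate plus 3 SD, cut at about 35% in these data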;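 also: 0% = DMSO alone and 100% = 100 µM mitoxantrone as full dye displacement; higher means more dye released from RNA so lower well fluorescence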
rCAG bind conf: r(CAG) RNA repeat binding, confirmation | inhibition, % at 3 µM | shares compounds with rCAG RNA binder | AID 652065 | 4,300 compounds, 70% hits | TO-PRO-1 dye displacement fluorescence;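 active = inhibition above a per-plate cutoff, the mean inhibition of sample wells plus 3 SD, cut at about 35% in these data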;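 also: loss of TO-PRO-1 fluorescence as compound displaces dye from 1x1 AA loop RNA; 0% = DMSO only wells and 100% = 100 µM mitoxantrone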
dCAG dye counter: DNA CAG dye complex inhibition counter-screen | shares compounds with rCAG RNA binder | inhibition, % at 3 µM | AID 652068 | 4,300 compounds, 94% hits | d(CAG) DNA oligo TO-PRO-1 dye displacement, fluorescence;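 active = inhibition above its plate's cutoff, the mean test-well inhibition plus 3 SD, cut at about 4.8% in these data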;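 also: 0% = DNA dye mix with DMSO and 100% = 100 µM mitoxantrone; hits displace the dye from DNA and so lower well fluorescence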
* = called active by the depositor; . = no result given.

SMILES	GRIN3A LBD mod	NadD block	FAS-TE inh	rCAG RNA binder	rCAG bind conf	dCAG dye counter
O=C(N/N=C/c1c(O)n(Cc2ccco2)c(=O)[nH]c1=O)c1ccccc1	-1	-1	5	50*	30	11*
O=C1CC(c2ccc(O)c(O)c2)Oc2c1ccc(O)c2O (configuration not stated)	-5	13	-3	48*	49*	21*
CCc1cc(C(=O)O)c(NC(=O)c2cc(OC)c(OC)c(OC)c2)s1	0	-1	-4	38*	20	3
Cc1ccc(-c2n[nH]c(=S)n2/N=C/c2ccc(C)s2)cc1	-12	6	0	22	.	.
COc1ccc(Nc2sc(C(=O)c3ccc(Cl)cc3)c(N)c2C(=O)Nc2ccccc2OC)cc1	1	17	16	23	.	.
O=C(O)c1ccc(NC2=C/C(=N/S(=O)(=O)c3cccs3)c3ccccc3C2=O)cc1	.	-2	14	17	.	.
Cc1ccccc1NC(=O)CSc1nnc(-c2cc(-c3ccccc3)n[nH]2)n1N	.	.	.	4	.	.
Cc1cc(=O)c2c(ccc3c(=O)cc(C)[nH]c32)[nH]1	.	.	.	3	.	.
Cc1ccc(S(=O)(=O)N2[C@@H](c3cccc(C)c3)C(C(=O)O)=C[C@H]2CC2CCCC2)cc1	-1	-1	4	49*	52*	18*
CCOC(=O)c1c(NC(C)=O)sc2c(OC)cccc12	-2	-2	-1	1	.	.
COc1ccc2[nH]c3c4c(ccc3c2c1)C(=O)C=CC4=O	-25	7	14	44*	19	15*
Cc1c(NC(=O)c2ccc3c(c2)OCO3)cccc1-c1nc2ccccc2s1	-8	0	-4	0	.	.
Cc1cccc(N/N=C/c2ccc(O)c(O)c2O)c1	-1	1	-9	43*	43*	16*
C[C@H](NC(=O)c1nc[nH]c1C(=O)N[C@@H](CCCCN)C(=O)OC(C)(C)C)C(=O)OC(C)(C)C	-1	-1	-8	5	.	.
COC(=O)c1cc2c(c3c4cc(C)ccc4n(S(=O)(=O)c4ccc(OC)cc4)c13)C(=O)N(Cc1ccccc1)C2	.	.	.	16	.	.
CCOc1cc(-c2nc(-c3ccc(OC)cc3)no2)cc(OCC)c1OCC	0	5	5	0	.	.
O=C(N/N=C/c1ccc(O)c(O)c1O)/C(=C/c1ccc([N+](=O)[O-])cc1)NC(=O)c1ccccc1	-3	44*	47	66*	66*	32*
CC(/C=C1\SC(=S)N(NC(=O)c2cccc(O)c2)C1=O)=C\c1ccccc1	22*	19	9	40*	26	12*
O=C(Cc1nnc(NC(=O)c2ccccc2)s1)N/N=C/c1ccco1	0	1	-3	71*	6	5.7*
CC1(C(=O)NS(=O)(=O)c2ccc(Cl)cc2)CCN1C(=O)Cc1ccc(-c2ccccc2)cc1 (configuration not stated)	.	3	-2	66*	64*	23*
CC1CCc2c(sc(NC(=O)/C=C/c3cccs3)c2C(=O)O)C1 (configuration not stated)	-2	-5	5	46*	66*	26*
Cc1cc(NS(=O)(=O)c2ccc(NC(=O)/C=C/c3cccc(Cl)c3)cc2)no1	16*	6	-2	61*	49*	17*
COC(=O)c1c(-c2ccc(C)cc2)csc1NC(=O)C1CC=CCC1C(=O)O (configuration not stated)	-1	-1	-9	38*	38*	8.5*
CCC(NC(=O)c1cccc2c1C(=O)N(Cc1cccnc1)C2)c1ccccc1 (configuration not stated)	.	.	.	4	.	.
Cc1cccc(N=C2NC(=O)/C(=C/C=C/c3ccco3)S2)c1	3	32*	18	52*	43*	23*
SMILES	GRIN3A LBD mod	NadD block	FAS-TE inh	rCAG RNA binder	rCAG bind conf	dCAG dye counter
CCc1nnc(NS(=O)(=O)c2ccc(N/C=C\C(=O)c3ccc(C)cc3)cc2)s1	-8	15	1	55*	72*	39*
CCCCCCCCCCCC(=O)NC(Cc1ccc(OC)c([N+](=O)[O-])c1)C(=O)O (configuration not stated)	-2	-3	32	44*	43*	9.2*
Nc1cc2cccnc2cc1Cl	-3	0	-3	41*	5	1
COc1ccc(C2C(C(=O)N3CCN(c4ccccc4Cl)CC3)CC(=O)N2c2ccc(OC)cc2)cc1 (configuration not stated)	.	.	.	4	.	.
COC[C@@H]1CCCN1c1cccc2c1S(=O)(=O)N(C1CC1)CCCO2	.	.	.	3	.	.
N/C(=N\C(=O)OCc1ccccc1)N(Cc1ccccc1)C(C#CC1=CCCCC1)Cc1ccccc1 (configuration not stated)	.	.	.	12	.	.
COCCNC(=S)N(C)[C@H]1C[C@H]2c3[nH]c4c(-c5ccc6c(c5)OCO6)cccc4c3CCN2C(=O)[C@H]1[C@H](C)O	.	.	.	10	.	.
COc1ccccc1/C=N/NC(=O)c1ccccc1NS(=O)(=O)c1ccc(C)cc1	0	-1	2	39*	45*	14*
CCn1cnc2c(Nc3cc(F)cc(F)c3)nc(C#N)nc21	3	-4	-4	10	.	.
CCN1C(=O)[C@H]2[C@@H](c3ccccc3)N3C(=O)N(c4cccc(F)c4)C(=O)[C@@]3(CC(C)C)[C@H]2C1=O	1	0	-4	.	.	.
COC(=O)[C@]12C[C@H](CC(=O)N3CCSCC3)C(=O)N(CCc3ccc(OC)c(OC)c3)C1=C[C@H](C1CCCC1)O[C@@H]2C	.	.	.	4	.	.
Cc1noc(C)c1CSCC(=O)Nc1nc2c(F)cc(F)cc2s1	0	2	6	36*	29	18*
CCSc1nnc(NC(=O)Nc2cccc(C)c2)s1	6	-5	0	56*	18	17*
COCCCNC(=O)C[C@H]1C[C@@]2(C(=O)OC)C(=C[C@H](C(C)(C)C)O[C@@H]2C)N(CCC2=CCCCC2)C1=O	.	.	.	1	.	.
Cc1ccc([C@H]2C(C(=O)O)=CC[C@@H](c3ccc(Cl)c(Cl)c3)N2S(=O)(=O)c2ccc(C)cc2)cc1	-7	22	24	88*	85*	54*
N#Cc1c(=O)c2nc(NCc3ccccc3)ncc2n2ccccc12	-2	20	39	9	.	.
CCN1C(=O)[C@H]2[C@@H](c3ccc(-c4cccc(Cl)c4)cc3)N[C@@](Cc3ccccc3)(C(=O)OC)[C@H]2C1=O	-2	11	46	11	.	.
COc1cccc(CNC(=O)[C@H]2CCCN2C(=O)[C@H]2CCCN2C(=O)c2ccc(Cl)cc2)c1	.	.	.	2	.	.
CCOC(=O)c1csc(NC(=O)Nc2cccc(Cl)c2)n1	0	2	-6	59*	50*	28*
Cc1cc(N2CCNC[C@@H]2C)ccc1N1CCN(Cc2ccccc2)[C@@H](C)C1	.	.	.	9	.	.
Cc1nn(CC(=O)Nc2ccc3c(c2)nc(CCN2CCCCC2)n3C)c(=O)c2ccccc12	2	-4	-6	4	.	.

Compound activity as filed in PubChem.
